A number with no mark means an inactive call. Records with an inconclusive call do not appear. Calls of active or inactive are those of the source. Unless noted, calls follow the shape of the dose curve; as a rule, active = well fitted curve in the direction sought with a large enough effect; inconclusive = small, poorly fitted or top-dose-only effect, or another doubt; inactive = no such curve, though single readings can be large; an effect the other way counts as inactive or inconclusive.

In assay [1] the target is Methanococcus maripaludis chaperonin (MmCpn) (UniProt Q6LX38). The assay is described as follows: High-Throughput Screening for Modulators of Cytosolic Chaperonin Activity: MmCpn Primary Screen (AID 488978).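 Also: 50 nM MmCpn enzyme hydrolysing 30 µM ATP at 37 °C; 0% is about no effect.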 Summed up: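 MmCpn (50 nM final) was preincubated with compound 5 min at RT, then 30 uM ATP (final) was added and the reaction ran 10 min at 37C. ADP produced was detected by Transcreener HTRF (ex 320 nm; em 590/665 nm).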
Chain of Methanococcus maripaludis chaperonin (MmCpn) (Q6LX38 1-543): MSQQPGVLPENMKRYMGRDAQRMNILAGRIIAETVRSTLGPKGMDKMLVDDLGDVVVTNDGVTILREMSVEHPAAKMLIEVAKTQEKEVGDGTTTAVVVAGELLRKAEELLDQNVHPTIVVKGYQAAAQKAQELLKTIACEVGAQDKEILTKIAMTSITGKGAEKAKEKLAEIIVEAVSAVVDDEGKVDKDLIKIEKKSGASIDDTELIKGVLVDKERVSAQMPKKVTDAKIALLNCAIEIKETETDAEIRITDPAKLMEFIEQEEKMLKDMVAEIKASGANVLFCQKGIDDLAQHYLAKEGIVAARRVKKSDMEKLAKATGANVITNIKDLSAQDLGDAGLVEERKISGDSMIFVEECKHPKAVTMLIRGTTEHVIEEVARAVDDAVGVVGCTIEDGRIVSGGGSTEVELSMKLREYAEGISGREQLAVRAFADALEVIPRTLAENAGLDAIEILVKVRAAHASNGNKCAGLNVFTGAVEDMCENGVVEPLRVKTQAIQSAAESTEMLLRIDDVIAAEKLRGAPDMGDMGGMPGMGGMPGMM

Assay [2] addresses Transient receptor potential cation channel subfamily V member 1 (Homo sapiens) (UniProt Q8NER1). The assay is described as follows: HTS Assay for Compounds that Act as Enhancers of the Vanilloid Receptor 1 (AID 488979). Also: 0% is about no effect. The method, boiled down:
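Calcium influx kinetics via Fluo-8 (480/520 nm) in TRPV1-expressing cells, 2000/well cultured overnight at 35.5C. Compound-alone read 3 min (agonist phase), followed by EC20 capsaicin challenge for 2 min (enhancer phase).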

The target in assay [3] is D(1A) dopamine receptor (Homo sapiens) (UniProt P21728). The assay is described as follows: HTS Assay for Allosteric Agonists of the Human D1 Dopamine Receptor: Primary Screen for Agonists (AID 488981). Also: potency is read from the fitted curve at half-maximal effect. As to activation: 0% is about no effect. Summed up:
(§1)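 Calcium flux in an inducible, force-coupled HEK293 Trex D1 line (overnight at 30 C): agonist mode is the 180 s kinetic read after compound; potentiator mode is the following 180 s read after dopamine at EC20.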

Assay [4] has the same target. The assay is described as follows: HTS Assay for Allosteric Agonists of the Human D1 Dopamine Receptor: Primary Screen for Potentiators (AID 488982). Also: potency is read from the fitted curve at half-maximal effect. Summed up: as §1
The target is the same in assay [5]. The assay is described as follows: HTS Assay for Allosteric Agonists of the Human D1 Dopamine Receptor: Primary Screen for Antagonists (AID 488983).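 Also: calcium flux response to an EC80 dopamine challenge measured with no-wash dye; nearly all actives have a fitted effect of over 65% in size.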 Also: potency is read from the fitted curve at half-maximal effect. Summed up:
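Cells are induced with tetracycline and incubated overnight at 30 C, then loaded with calcium dye for 30 to 90 minutes at room temperature. Compound addition is followed by a 180 s read, then an EC80 dopamine addition and another 180 s read.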

The target in assay [6] is ATP-dependent 6-phosphofructokinase (Trypanosoma brucei brucei) (UniProt O15648). As to the kind of experiment: qHTS Assay to Find Inhibitors of T. brucei phosphofructokinase: hit validation (AID 492961).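 Also: luminescence reports ADP formed as PFK phosphorylates fructose-6-phosphate with ATP; series mostly up to about 51 µM; % is scaled to controls: 0 for no effect and ±100 for the full control effect.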 Summed up: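 In this biochemical qHTS validation, titrated compounds were tested against 1.25 nM PFK with 0.1 mM ATP and 0.5 mM F6P. Percent activity came from controls lacking or containing enzyme.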
Chain of ATP-dependent 6-phosphofructokinase (Trypanosoma brucei brucei) (O15648 whole entry, looked up): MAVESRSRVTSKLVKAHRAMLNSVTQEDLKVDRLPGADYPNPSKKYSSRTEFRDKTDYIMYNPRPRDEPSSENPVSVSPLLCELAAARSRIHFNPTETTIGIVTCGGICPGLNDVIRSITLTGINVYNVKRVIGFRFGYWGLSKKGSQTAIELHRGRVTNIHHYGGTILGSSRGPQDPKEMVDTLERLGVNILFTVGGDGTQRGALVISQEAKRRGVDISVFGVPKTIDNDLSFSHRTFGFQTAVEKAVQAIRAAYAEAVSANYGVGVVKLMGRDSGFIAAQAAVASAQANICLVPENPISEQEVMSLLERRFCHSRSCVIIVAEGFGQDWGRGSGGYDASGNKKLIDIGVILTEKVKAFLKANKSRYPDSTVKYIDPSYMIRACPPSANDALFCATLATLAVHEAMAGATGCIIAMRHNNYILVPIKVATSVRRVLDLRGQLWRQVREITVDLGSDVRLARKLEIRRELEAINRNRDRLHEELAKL

A short description of assay [7]: Validation screen for small molecules that induce genotoxicity in human embryonic kidney (HEK293T) cells expressing luciferase-tagged ELG1 (AID 493106). Also: potency is read from the fitted curve at half-maximal effect. Summed up:
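Luminescence from an ELG1-luciferase fusion serves as the read-out, rising when genetic stress elevates ELG1 protein. HEK293T reporter cells (2,000 per well) received 23 nL compound, incubated 16 hr at 37 °C, then ONE-Glo for 30 min at room temperature.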

Assay [8] has as its target ATPase family AAA domain-containing protein 5 (Homo sapiens) (UniProt Q96QE3). As to the kind of experiment: Validation screen for small molecules that inhibit ELG1-dependent DNA repair in human embryonic kidney (HEK293T) cells expressing luciferase-tagged ELG1 (AID 493107). Also: nearly all actives have a fitted effect of over 70% in size. Also: potency is read from the fitted curve at half-maximal effect. Summed up: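 Luminescence from ONE-Glo, developed 30 min at room temperature, served as read-out of ELG1-luciferase levels. Beforehand, reporter HEK293T cells received 5-fluorouridine plus test compound for 16 hr at 37 °C.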

In assay [9] the target is Thyrotropin receptor (Homo sapiens) (UniProt P16473). The assay is described as follows: qHTS Assay for Antagonists of the Thyroid Stimulating Hormone Receptor (AID 488980). Also: series mostly up to about 58 µM; 0% is about no effect. The method, boiled down:
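HEK293 cells transfected with human TSHR, suspended in HEPES-buffered HBSS with 70 uM RO 20-1724, were treated with compounds plus TSH at EC80 (4 nM final). cAMP was measured by competitive HTRF (cryptate anti-cAMP antibody, cAMP-d2 acceptor).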

The target of assay [10] is Thyrotropin-releasing hormone receptor (Homo sapiens) (UniProt P34981). The assay is described as follows: qHTS for Small Molecule Agonists and Allosteric Enhancers of Human TRH Receptor: Validation Screen for Agonists (AID 493127;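 active = calcium activation more than 3 SD above the typical response in the agonist read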;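 also: intracellular calcium rise by fluo-8 fluorescence before TRH EC20 addition; 0% is about no effect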). To be noted: TRH receptor agonist cell assay; at 2 µM; active compounds read high. Summed up: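 Cells 2000/well, 10% FCS, 18 h 33.5C/5% CO2 → fluo-8 Ca dye, RT 30 min–1.5 h → FDSS baseline 10 × 1 s → compound added → 230 cycles (1 s/cycle) agonist mode. TRH controls.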
Chain of Thyrotropin-releasing hormone receptor (Homo sapiens) (P34981 whole entry, looked up): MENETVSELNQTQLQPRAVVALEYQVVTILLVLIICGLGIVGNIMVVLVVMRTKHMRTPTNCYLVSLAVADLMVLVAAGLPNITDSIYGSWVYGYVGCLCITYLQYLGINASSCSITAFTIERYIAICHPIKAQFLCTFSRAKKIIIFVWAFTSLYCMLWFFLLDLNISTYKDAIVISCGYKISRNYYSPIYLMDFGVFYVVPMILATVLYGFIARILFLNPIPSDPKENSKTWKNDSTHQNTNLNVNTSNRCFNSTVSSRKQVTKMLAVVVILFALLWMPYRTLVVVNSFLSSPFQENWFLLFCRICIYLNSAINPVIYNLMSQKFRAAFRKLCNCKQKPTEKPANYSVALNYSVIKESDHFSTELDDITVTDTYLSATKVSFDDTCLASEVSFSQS
Background: Quantitative high-throughput screening tests each substance at several concentrations.

Chain of Transient receptor potential cation channel subfamily V member 1 (Homo sapiens) (Q8NER1 whole entry, looked up): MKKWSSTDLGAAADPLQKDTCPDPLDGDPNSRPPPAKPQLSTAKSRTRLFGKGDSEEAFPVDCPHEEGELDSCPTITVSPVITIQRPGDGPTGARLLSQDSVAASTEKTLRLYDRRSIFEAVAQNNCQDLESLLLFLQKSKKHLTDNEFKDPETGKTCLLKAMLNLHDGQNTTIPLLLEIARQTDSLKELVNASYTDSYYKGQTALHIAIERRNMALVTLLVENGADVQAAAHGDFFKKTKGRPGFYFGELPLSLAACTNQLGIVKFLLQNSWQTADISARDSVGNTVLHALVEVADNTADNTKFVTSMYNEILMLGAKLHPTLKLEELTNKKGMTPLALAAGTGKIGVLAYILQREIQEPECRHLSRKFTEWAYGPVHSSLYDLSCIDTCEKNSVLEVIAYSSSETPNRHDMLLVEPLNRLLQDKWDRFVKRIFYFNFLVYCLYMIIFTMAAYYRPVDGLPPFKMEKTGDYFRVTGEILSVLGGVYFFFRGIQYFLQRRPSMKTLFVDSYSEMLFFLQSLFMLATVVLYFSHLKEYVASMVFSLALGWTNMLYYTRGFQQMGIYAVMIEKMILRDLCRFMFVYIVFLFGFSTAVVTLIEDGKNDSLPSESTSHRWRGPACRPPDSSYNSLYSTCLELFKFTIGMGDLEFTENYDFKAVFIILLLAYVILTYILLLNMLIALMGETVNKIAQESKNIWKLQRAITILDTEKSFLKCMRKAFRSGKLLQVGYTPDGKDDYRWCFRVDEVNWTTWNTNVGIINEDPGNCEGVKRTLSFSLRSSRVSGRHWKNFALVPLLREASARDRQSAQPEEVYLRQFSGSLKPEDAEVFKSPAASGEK
Chain of ATPase family AAA domain-containing protein 5 (Homo sapiens) (Q96QE3 whole entry, looked up, the tested form may be a part): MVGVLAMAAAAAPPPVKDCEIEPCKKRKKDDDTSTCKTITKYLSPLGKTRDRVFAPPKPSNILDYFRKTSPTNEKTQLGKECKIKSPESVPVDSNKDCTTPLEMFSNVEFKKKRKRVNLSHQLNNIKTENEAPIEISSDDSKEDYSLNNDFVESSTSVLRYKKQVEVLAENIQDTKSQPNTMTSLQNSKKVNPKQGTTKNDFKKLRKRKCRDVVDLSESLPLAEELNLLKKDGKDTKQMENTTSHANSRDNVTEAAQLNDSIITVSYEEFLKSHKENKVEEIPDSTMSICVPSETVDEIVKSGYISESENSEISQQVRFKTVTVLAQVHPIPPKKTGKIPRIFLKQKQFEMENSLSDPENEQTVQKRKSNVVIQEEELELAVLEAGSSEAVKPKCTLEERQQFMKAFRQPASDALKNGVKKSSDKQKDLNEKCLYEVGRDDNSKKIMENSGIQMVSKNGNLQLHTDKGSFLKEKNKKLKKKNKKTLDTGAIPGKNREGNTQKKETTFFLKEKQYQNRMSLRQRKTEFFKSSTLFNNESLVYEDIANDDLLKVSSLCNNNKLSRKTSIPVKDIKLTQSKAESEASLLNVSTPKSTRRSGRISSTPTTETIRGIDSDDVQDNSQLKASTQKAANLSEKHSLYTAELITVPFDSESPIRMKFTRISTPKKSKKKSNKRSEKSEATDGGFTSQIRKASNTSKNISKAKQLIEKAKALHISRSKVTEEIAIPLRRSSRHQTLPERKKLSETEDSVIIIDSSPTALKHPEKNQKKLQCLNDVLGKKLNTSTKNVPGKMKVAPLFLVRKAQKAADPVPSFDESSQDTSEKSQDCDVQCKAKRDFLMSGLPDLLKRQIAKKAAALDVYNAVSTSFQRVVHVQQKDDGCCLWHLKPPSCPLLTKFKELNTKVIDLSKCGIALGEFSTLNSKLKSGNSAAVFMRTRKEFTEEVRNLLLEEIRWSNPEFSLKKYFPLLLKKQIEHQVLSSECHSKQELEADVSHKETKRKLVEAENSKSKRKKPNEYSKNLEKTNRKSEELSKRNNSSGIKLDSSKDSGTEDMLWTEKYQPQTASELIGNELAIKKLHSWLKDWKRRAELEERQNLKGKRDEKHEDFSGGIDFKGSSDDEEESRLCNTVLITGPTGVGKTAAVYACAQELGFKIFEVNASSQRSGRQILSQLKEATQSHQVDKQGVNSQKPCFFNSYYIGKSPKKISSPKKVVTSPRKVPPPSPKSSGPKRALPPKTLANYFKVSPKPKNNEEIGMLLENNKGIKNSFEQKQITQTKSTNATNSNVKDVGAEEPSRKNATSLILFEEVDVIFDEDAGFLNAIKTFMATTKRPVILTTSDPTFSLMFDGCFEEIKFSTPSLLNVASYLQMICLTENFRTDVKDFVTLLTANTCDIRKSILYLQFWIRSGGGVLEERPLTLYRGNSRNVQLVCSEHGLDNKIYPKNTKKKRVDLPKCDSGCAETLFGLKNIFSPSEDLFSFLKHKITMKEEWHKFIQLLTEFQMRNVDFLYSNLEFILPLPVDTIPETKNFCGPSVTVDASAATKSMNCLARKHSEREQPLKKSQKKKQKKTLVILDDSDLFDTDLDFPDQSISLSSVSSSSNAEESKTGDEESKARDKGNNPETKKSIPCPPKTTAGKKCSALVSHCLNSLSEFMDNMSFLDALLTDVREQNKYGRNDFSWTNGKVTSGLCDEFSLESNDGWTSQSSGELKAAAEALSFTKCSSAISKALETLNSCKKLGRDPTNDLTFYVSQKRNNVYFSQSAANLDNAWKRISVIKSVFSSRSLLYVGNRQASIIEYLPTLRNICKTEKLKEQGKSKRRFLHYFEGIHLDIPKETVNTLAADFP
Chain of D(1A) dopamine receptor (Homo sapiens) (P21728 whole entry, looked up): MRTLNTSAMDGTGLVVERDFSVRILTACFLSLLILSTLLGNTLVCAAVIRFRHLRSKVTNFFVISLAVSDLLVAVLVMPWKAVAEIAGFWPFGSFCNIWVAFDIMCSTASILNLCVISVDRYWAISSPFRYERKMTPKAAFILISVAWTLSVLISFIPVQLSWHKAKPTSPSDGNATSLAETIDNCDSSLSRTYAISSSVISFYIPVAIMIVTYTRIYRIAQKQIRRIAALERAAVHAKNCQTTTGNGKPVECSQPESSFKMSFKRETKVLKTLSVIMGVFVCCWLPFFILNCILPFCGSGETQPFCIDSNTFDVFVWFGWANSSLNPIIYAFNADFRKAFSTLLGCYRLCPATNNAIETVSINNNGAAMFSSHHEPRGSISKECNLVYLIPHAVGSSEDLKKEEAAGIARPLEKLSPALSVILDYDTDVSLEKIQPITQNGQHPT

For `NN=C(N)N`, the molecule was called inactive in assay [1], in assay [2] and in assay [6]. Besides, the Potency result in [3], in assay [4], in assay [5], in assay [7] and in assay [8] was “inactive” each time.
As to `O=c1[nH]c2ccccc2n1CCCN1CCC(n2c(=O)[nH]c3cc(Cl)ccc32)CC1`, the result in assay [1], in [2] and in assay [9] was inactive. The Potency result in [3], in assay [4] and in assay [7] was “inactive” throughout. Also, the Potency in [8] was 16.4 µM (active).
Turning to `Cc1ccc(S(=O)(=O)N[C@@H](CCCCN)C(=O)CCl)cc1`, the molecule was classed as inactive in [1], in assay [2] and in assay [9]. For the same molecule, the Potency result in assay [3], in [4], in assay [5] and in assay [7] was “inactive” throughout. The activation in assay [10] is -0.625%.
For the molecule `NCC(CC(=O)O)c1ccc(Cl)cc1` (centres undefined), the result in assay [1], in assay [2] and in assay [9] was inactive. Besides, the Potency result in [3], in assay [5] and in assay [7] was “inactive” in each case. The activation in assay [10] was 0.125%.
For `N#CC(C#N)=Cc1ccc(O)c(O)c1`, the outcome in [1], in [2] and in [9] was inactive. Further, the Potency result in [3], in [5], in assay [7] and in assay [8] was “inactive” throughout. Further, in assay [10], the activation was 1.19%.
For the molecule `NCC1(CC(=O)O)CCCCC1`, the molecule was called inactive in assay [1], in assay [2] and in assay [9]. In addition, the Potency result in assay [3], in [4], in assay [5], in assay [7] and in assay [8] was “inactive” each time. Besides, the activation in assay [10] is 1.12%.
As to `CCC1(C2=NCCN2)Cc2ccccc2O1` (centres undefined), the call in assay [1], in [2] and in assay [9] was inactive. The Potency entry in assay [3], in assay [5] and in assay [7] was “inactive” each time. In addition, in assay [4], the Potency was 2.31 µM (active). In addition, the activation in assay [10] was 0.812%.
In the case of `CC[N+](CC)(CC)CC`, the outcome in assay [2] and in assay [9] was inactive.
Take `CC[C@@H](CO)NC(=O)[C@@H]1C=C2c3cccc4[nH]cc(c34)C[C@H]2N(C)C1`: in assay [1], the molecule was called inactive. Moreover, the Potency entry in assay [3], in [4], in assay [7] and in assay [8] was “inactive” in each case. Moreover, in assay [5], the Potency was 0.447 µM (active).
Regarding `O=c1c(O)c(-c2ccc(O)c(O)c2)oc2cc(O)cc(O)c12`, the Potency is 4.11 µM (active) in assay [4] and 20.6 µM (active) in assay [8].
With `CC(=O)[C@H]1CC[C@H]2[C@@H]3CC[C@H]4C[C@](C)(O)CC[C@]4(C)[C@H]3CC[C@]12C`, the molecule was called inactive in assay [1]. Further, the Potency entry in assay [3], in assay [4], in assay [5], in assay [7] and in assay [8] was “inactive” in each case.
`Cc1cccc(C)c1NC(=O)CN1CCCC1=O`: the molecule was called inactive in assay [1]. Further, the Potency entry in assay [3], in assay [4], in [5], in assay [7] and in assay [8] was “inactive” in each case.
Turning to `COc1cc2c(c(OC)c1OC)-c1ccc(OC)c(=O)cc1[C@@H](NC(C)=O)CC2`, in assay [7], the Potency was 0.461 µM (active).
`CC[C@@H](CO)NC(=O)[C@@H]1C=C2c3cccc4c3c(cn4C)C[C@H]2N(C)C1`: the outcome in assay [1] was inactive. Also, the Potency result in assay [3], in assay [4], in assay [7] and in [8] was “inactive” in each case.
For the molecule `OCCN1CCN(CCCN2c3ccccc3Sc3ccc(C(F)(F)F)cc32)CC1`, the Potency entry in [4] is “inactive”.
Turning to `CCN(CC)CCN1C(=O)CN=C(c2ccccc2F)c2cc(Cl)ccc21`, the result in assay [6] was inactive.
As to `CC(C)=CCOc1c2occc2cc2ccc(=O)oc12`, the outcome in [1] was inactive. In addition, the Potency entry in [3], in [4], in [5], in assay [7] and in assay [8] was “inactive” each time.
For the molecule `CC(CCc1ccccc1)NC(C)C(O)c1ccc(O)cc1` (centres undefined), the call in assay [1] and in assay [9] was inactive. Further, the Potency entry in assay [3], in [4], in [7] and in assay [8] was “inactive” each time.
With `CCCN1CCC[C@@H]2Cc3[nH]ncc3C[C@H]21`, in assay [1], the call was inactive. In addition, the Potency result in [3], in assay [4], in assay [5], in assay [7] and in [8] was “inactive” in each case.
With `COc1ccc(Cc2nccc3cc(OC)c(OC)cc23)cc1OC`, the result in assay [2] and in assay [9] was inactive. For the same molecule, the activation in assay [10] was -0.312%.
As to `Oc1ccccc1-c1ccccc1`, the outcome in [6] was inactive.
For `Cc1cc2c(C(C)C)c(O)c(O)c(C=O)c2c(O)c1-c1c(C)cc2c(C(C)C)c(O)c(O)c(C=O)c2c1O`, the Potency in assay [3] was 22.4 µM (active); in [8], 8.2 µM (active).
In the case of `C[C@@H]1O[C@@H](O[C@H]2C[C@@H](O)[C@]3(CO)[C@H]4[C@H](O)C[C@]5(C)[C@@H](C6=CC(=O)OC6)CC[C@]5(O)[C@@H]4CC[C@]3(O)C2)[C@H](O)[C@H](O)[C@H]1O`, the outcome in [1] was inactive. The Potency result in assay [3], in assay [4], in assay [5] and in assay [7] was “inactive” throughout. The Potency in assay [8] was 0.092 µM (active).
For the molecule `CCn1cc(C(=O)O)c(=O)c2ccc(C)nc21`, the result in assay [2] and in assay [9] was inactive. The activation in assay [10] is 1.06%.
In the case of `Clc1cccc(N2CCNCC2)c1`, the outcome in assay [2] and in [9] was inactive.
Regarding `COc1ccc(C(CN(C)C)C2(O)CCCCC2)cc1` (centres undefined), the call in assay [1] was inactive. Also, the Potency result in assay [3], in assay [4], in assay [5], in assay [7] and in assay [8] was “inactive” in each case.
`CN(C)CCC=C1c2ccccc2CCc2ccccc21`: the Potency result in [4] was “inactive”. In addition, the Potency in assay [5] was 1.12 µM (active).
In the case of `CC(O)(CS(=O)(=O)c1ccc(F)cc1)C(=O)Nc1ccc(C#N)c(C(F)(F)F)c1` (centres undefined), in assay [1], the outcome was inactive. Besides, the Potency entry in assay [3], in assay [4], in [5], in assay [7] and in assay [8] was “inactive” in each case.
Turning to `CCC(COC(=O)c1cc(OC)c(OC)c(OC)c1)(c1ccccc1)N(C)C` (centres undefined), the result in [6] was inactive.
For the molecule `CN(C)C(=O)C(CCN1CCC(O)(c2ccc(Cl)cc2)CC1)(c1ccccc1)c1ccccc1`, the Potency entry in [7] was “inactive”.
On to `CC(C)C(=O)Nc1ccc([N+](=O)[O-])c(C(F)(F)F)c1`, for which the Potency result in [4] and in assay [7] was “inactive” throughout.
Regarding `Oc1cccc2cccnc12`, the molecule was called inactive in [6].

Values taken from PubChem BioAssay (NCATS).
